KDM5B inhibitor – KDM5B demethylase inhibition. Q9UGL1. KDM5B demethylase, FDH-coupled NADH fluorescence (FDH is formaldehyde dehydrogenase). Potency, µM (series often up to 57.7 µM), actives largely listed as inhibitors. 220,000 compounds, 2.6% hits. AID 1347165; active = well fitted inhibition curve with a large enough effect; note: 0% is about no effect; nearly all actives have a fitted effect of over 70% in size
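Measured: NADH fluorescence change, 30 min, RT. System: KDM5BΔAP 200 nM final, H3K4me3 peptide, α-KG, Fe(II), ascorbate, NAD⁺ plus FDH, pH 7.5 HEPES. Compounds: titrated, 10 min pre-incubation with enzyme.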
* hit, by the source's call; i = inactive. This excerpt belongs to a sample that is enriched for hits. Potency is the fitted concentration of half-maximal effect.

SMILES | KDM5B inhibitor
N#Cc1ccccc1CSc1nnc(N2CCCCC2)n1-c1ccccc1 | i
C=C(C)CSc1nc2c(c(=O)n(C)c(=O)n2C)n1CCCc1ccccc1 | i
Cc1ccc(-c2ccc(N)nc2)c2cccnc12 | 25µM*
O=C(NC[C@H]1O[C@@H](CC(=O)N2CCN(c3ccccc3)CC2)[C@H](O)[C@@H]1O)c1ccccc1 | i
COc1ccc(CN2CCNc3cnc(Nc4ccccc4)cc3C2)cc1O | 40µM*
COCCn1c(SC(C)C(=O)c2ccc(OC(F)F)cc2)nnc1-c1ccccc1 (stereo not drawn) | i
CCC(C(=O)NCc1nnc2cc(-c3nc(C4CC4)no3)ccn12)c1ccccc1 (stereo not drawn) | i
COc1ccc2cc(C3CN(C(=O)Cc4ccc(O)cc4)CCO3)ccc2c1 (stereo not drawn) | i
CC(C)(C)CNC(=O)c1nc[nH]c1C(=O)N1CCCCC1 | i
COCC(=O)Nc1ccc(-c2c(C(C)C)nn(-c3cccc(F)c3)c2OC(C)=O)cc1 | i
COCCNC(=O)c1nc(-c2ccccc2)c2ccccn12 | i
COCCNC(=O)C[C@@H]1c2nc(NC(=O)c3ccc(F)cc3)sc2C[C@@H]2[C@](C)(CO)[C@H](O)CC[C@]21C | i
CC(C)NC(=O)c1nc(-c2ccc([S+](C)(=O)[O-])cc2)c2ccccn12 | i
COc1cc(OC)c(OC)cc1/C=C(/C#N)c1ccc(Cl)cc1 | i
O=C(c1ccccc1)c1ccccc1NC(=O)c1cc2ccccc2oc1=O | i
CC(C)(C)SCC(=O)NCC1CCN(c2ccccc2)C1 (stereo not drawn) | i
O=C(Cc1c(Cl)cccc1Cl)N1CCN(c2ccccc2O)CC1 | i
CN1C(=O)c2cccn2CC1CNC(=O)Nc1ccccc1 (stereo not drawn) | i
Cc1ccc2c(C(=O)NCc3ccc(Cl)cc3)cnn2c1 | 35µM*
CC(Cn1cccn1)Nc1ccc(-c2nc(-c3ccccc3F)no2)cn1 (stereo not drawn) | 28µM*
CC(C)(C)C(=O)C1C(C(C)(C)C)=CC(c2ccccc2)=CC1(C)c1ccccc1 (stereo not drawn) | i
Cn1ccc2ccc(C(=O)N3CCN(CCOc4ccccc4)CC3)cc21 | 28µM*
C=CCOC(=O)C(C#N)c1nc2ccccc2nc1N1CCC(Cc2ccccc2)CC1 (stereo not drawn) | i
O=C(Nc1ccc(Cl)cc1C(F)(F)F)c1ccccc1F | i
O=C(CN1CCN(C(=O)c2ccc(I)cc2)CC1)N1CCCCC1 | i
SMILES | KDM5B inhibitor
Cc1noc(C)c1CN1CCNc2cc(Nc3ccccc3)ncc2C1 | i
COc1cccc(-c2cn3c(n2)N(C(=O)Cc2ccsc2)CCC3)c1 | i
COc1ccc(Br)cc1S(=O)(=O)NCCN(C)C | i
COc1ccc(-c2cc(C(=O)N3CCCC3)ccn2)cc1F | 28µM*
CC(=O)Nc1cccc(-c2cnc3[nH]cc(CC(=O)N4CCOCC4)c3c2)c1 | 32µM*
CCCS(=O)(=O)N[C@@H]1CN(c2ncccn2)C[C@H]1CN(C)C | 28µM*
O=[S+]1([O-])NCC2(CCN(CC3CCCCC3)C2)Nc2ccccc21 (stereo not drawn) | i
CC1CCC2(CC1)N=C(c1ccc(Cl)c(Cl)c1)C(=S)N2 (stereo not drawn) | i
COc1ccccc1C(C(=O)O)N1CCC(OCc2cccnc2)CC1 (stereo not drawn) | i
COc1ccc(Nc2cc(C)nc3nc(-c4ccc(C)cc4)nn23)c(OC)c1 | i
CC1CCN(C(=O)C[C@@H]2c3nc(NC(=O)C(C)(C)C)sc3C[C@@H]3[C@](C)(CO)[C@H](O)CC[C@]32C)CC1 | i
Clc1ccc(Nc2ncncc2-c2nc(-c3ccccc3)no2)cc1 | i
O=C(Nc1ccc(CC(=O)N2CCOCC2)cc1)c1cc(Cl)ccc1Cl | i
Cc1ccc(CN2CCN(c3nc(C)ccc3C#N)CC2CCO)cc1 (stereo not drawn) | 18µM*
O=C(O)C(c1c[nH]c2cc(CO)ccc12)N1CCN(Cc2cccs2)CC1 (stereo not drawn) | i
O=C1NCCCCCN(C(=O)c2ccsc2)[C@@H]2C[C@@H](C(=O)N3CCc4ccccc4C3)C[C@H]12 | i
CC(C)NC(=S)NCc1cccc(Cl)c1 | i
CNC(=O)CCn1ncc2cc(OCc3ccccc3-c3cnn(C)c3)ccc21 | i
COc1ccc(NC(=O)c2cc3n(n2)CC(c2ccc(Cl)cc2)OC3)cc1 (stereo not drawn) | i
Cc1ncn(CC(=O)N[C@H]2CCOC[C@H]2C2CCOCC2)c1C | i
COc1ccc(OC)c(/C=C2\Oc3cc(OS(=O)(=O)c4ccc(C)cc4)ccc3C2=O)c1 | i
COCCNC(=O)c1ccc2c(c1)OCCN(c1cccc(OC(F)(F)F)c1)C2 | i
CCn1ncc(N2CCCC(CC(=O)N3CCN(c4ccccn4)CC3)C2)cc1=O (stereo not drawn) | i
COc1cccc(Nc2ncc(-c3ccccc3)c3c2OCC3)c1 | 20µM*
O=C(NCc1ccc(F)cc1)c1ccc(NC(=O)C2CCCO2)cc1 (stereo not drawn) | i
Cc1nc2ccccc2c(C)c1C(=O)OCC(=O)NCC1CCCO1 (stereo not drawn) | i
Cc1nn(C(=O)C2CCCN2S(=O)(=O)c2ccc(F)cc2)c(C)c1Sc1ccccc1 (stereo not drawn) | i
